Laboratory results reported in PubChem BioAssay AID1159580 (chemical genetic matrix, 2015).
Several values for one entry are separate records, joined by “and”; a condition that tells them apart may be missing. Identical values can stand only once. The campaign covered roughly 5,500 compounds. About 2,000 (36%) were called active. About 18% were inconclusive and are not listed. Rule as the data show it: active = normalized growth mostly below about 0.91 (no sharp cut-off); inconclusive = no clear call, values can overlap the other calls; inactive = mostly above about 0.92. This is one part of the list.

Test: chemical genetic growth profiling, strain panel (AID 1159580);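 also: tested at 20 µM; growth read once vehicle control cultures reached saturation at 30 °C; 1 = growth at the plate median or of vehicle wells; lower values mean less growth of the strain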
Conditions: growth OD

Measured: normalized growth

COc1ccc(CN(CCN(C)C)c2ccccn2)cc1
inactive: S. cerevisiae deletion strains, locus YJR066W, strain TOR1, hits give low values 0.997 | S. cerevisiae deletion strains, locus YJR075W, strain HOC1, hits give low values 0.979 | S. cerevisiae deletion strains, locus YKL009W, strain mrt4, hits give low values 0.954 | S. cerevisiae deletion strains, locus YKL068W, hits give low values 0.992 | S. cerevisiae deletion strains, locus YKL085W, strain MDH1 (second series), hits give low values 0.978 | S. cerevisiae deletion strains, locus YKL085W, strain MDH1, hits give low values 0.978 | S. cerevisiae deletion strains, locus YKL160W, strain elf1, hits give low values 1.04 | S. cerevisiae deletion strains, locus YKL190W, strain CNB1, hits give low values 0.996 | S. cerevisiae deletion strains, locus YKR001C, strain vps1, hits give low values 0.994 | S. cerevisiae deletion strains, locus YKR026C, strain gcn3, hits give low values 1.01 | S. cerevisiae deletion strains, locus YKR091W, strain srl3, hits give low values 1 | S. cerevisiae deletion strains, locus YLL001W, strain dnm1, hits give low values 1.01 | S. cerevisiae deletion strains, locus YLL026W, hits give low values 1.02 | S. cerevisiae deletion strains, locus YLL041C, strain sdh2, hits give low values 1.01 | S. cerevisiae deletion strains, locus YLR027C, strain aat2, hits give low values 1.02 | S. cerevisiae deletion strains, locus YLR039C, strain RIC1, hits give low values 0.996 | S. cerevisiae deletion strains, locus YLR058C, strain SHM2, hits give low values 0.997 | S. cerevisiae deletion strains, locus YLR102C, strain apc9, hits give low values 0.996 | S. cerevisiae deletion strains, locus YLR113W, strain HOG1, hits give low values 1.01 | S. cerevisiae deletion strains, locus YLR221C, strain rsa3, hits give low values 1.01 | S. cerevisiae deletion strains, locus YLR258W, strain gsy2, hits give low values 1.03 | S. cerevisiae deletion strains, locus YLR262C, strain YPT6 (second series), hits give low values 1.01 | S. cerevisiae deletion strains, locus YLR262C, strain YPT6, hits give low values 0.992 | S. cerevisiae deletion strains, locus YLR268W, strain sec22, hits give low values 0.963 | S. cerevisiae deletion strains, locus YLR320W, strain mms22, hits give low values 1.02 | S. cerevisiae deletion strains, locus YLR330W, strain CHS5, hits give low values 0.98 | S. cerevisiae deletion strains, locus YLR342W, strain FKS1 (second series), hits give low values 0.995 | S. cerevisiae deletion strains, locus YLR342W, strain FKS1, hits give low values 1.03 | S. cerevisiae deletion strains, locus YLR357W, strain rsc2, hits give low values 1.03 | S. cerevisiae deletion strains, locus YLR370C, strain arc18, hits give low values 1.02 | S. cerevisiae deletion strains, locus YLR371W, strain rom2, hits give low values 0.972 | S. cerevisiae deletion strains, locus YLR384C, strain iki3, hits give low values 1.02 | S. cerevisiae deletion strains, locus YLR418C, strain cdc73, hits give low values 1 | S. cerevisiae deletion strains, locus YML016C, strain PPZ1, hits give low values 0.997 | S. cerevisiae deletion strains, locus YML032C, strain rad52, hits give low values 0.979 | S. cerevisiae deletion strains, locus YML120C, strain ndi1, hits give low values 1.02 | S. cerevisiae deletion strains, locus YML124C, strain tub3, hits give low values 0.991 | S. cerevisiae deletion strains, locus YMR058W, strain fet3, hits give low values 1 | S. cerevisiae deletion strains, locus YMR078C, strain ctf18, hits give low values 0.992 | S. cerevisiae deletion strains, locus YMR125W, strain sto1, hits give low values 1.02 | S. cerevisiae deletion strains, locus YMR129W, hits give low values 1.01 | S. cerevisiae deletion strains, locus YMR205C, strain PFK2, hits give low values 1.02 | S. cerevisiae deletion strains, locus YMR223W, strain ubp8, hits give low values 1.02 | S. cerevisiae deletion strains, locus YMR231W, strain pep5, hits give low values 1.02 | S. cerevisiae deletion strains, locus YMR307W, strain GAS1, hits give low values 1.01 | S. cerevisiae deletion strains, locus YNL067W, strain RPL9B, hits give low values 0.996 | S. cerevisiae deletion strains, locus YNL071W, strain lat1, hits give low values 1.02 | S. cerevisiae deletion strains, locus YNL128W, strain TEP1, hits give low values 0.967 | S. cerevisiae deletion strains, locus YNL175C, strain NOP13, hits give low values 1.01 | S. cerevisiae deletion strains, locus YNL183C, strain NPR1, hits give low values 0.991 | S. cerevisiae deletion strains, locus YNL197C, strain WHI3, hits give low values 0.966 | S. cerevisiae deletion strains, locus YNL209W, strain ssb2, hits give low values 1.04 | S. cerevisiae deletion strains, locus YNL224C, strain SQS1, hits give low values 0.988 | S. cerevisiae deletion strains, locus YNL233W, strain BNI4, hits give low values 1 | S. cerevisiae deletion strains, locus YNL248C, strain rpa49, hits give low values 1.05 | S. cerevisiae deletion strains, locus YNL250W, strain rad50, hits give low values 0.985 | S. cerevisiae deletion strains, locus YNL271C, strain bni1, hits give low values 0.992 | S. cerevisiae deletion strains, locus YNL298W, strain CLA4, hits give low values 0.997 | S. cerevisiae deletion strains, locus YNL307C, strain MCK1, hits give low values 0.986 | S. cerevisiae deletion strains, locus YNL322C, strain KRE1 (second series), hits give low values 1.04 | S. cerevisiae deletion strains, locus YNR049C, strain mso1, hits give low values 1.01 | S. cerevisiae deletion strains, locus YNR052C, strain pop2, hits give low values 0.993 | S. cerevisiae deletion strains, locus YOL006C, strain TOP1, hits give low values 1.04 | S. cerevisiae deletion strains, locus YOL012C, strain htz1 0.809 | S. cerevisiae deletion strains, locus YOL147C, strain pex11, hits give low values 0.988 | S. cerevisiae deletion strains, locus YOR001W, strain rrp6, hits give low values 0.991 | S. cerevisiae deletion strains, locus YOR061W, strain CKA2, hits give low values 1 | S. cerevisiae deletion strains, locus YOR069W, strain VPS5, hits give low values 0.986 | S. cerevisiae deletion strains, locus YOR070C, strain gyp1, hits give low values 1.02 | S. cerevisiae deletion strains, locus YOR080W, strain dia2, hits give low values 1.03 | S. cerevisiae deletion strains, locus YOR083W, strain WHI5 (second series), hits give low values 0.991 | S. cerevisiae deletion strains, locus YOR083W, strain WHI5, hits give low values 0.998 | S. cerevisiae deletion strains, locus YOR106W, strain vam3, hits give low values 1.04 | S. cerevisiae deletion strains, locus YOR136W, strain idh2, hits give low values 1 | S. cerevisiae deletion strains, locus YOR144C, strain elg1, hits give low values 1 | S. cerevisiae deletion strains, locus YOR184W, strain ser1, hits give low values 1 | S. cerevisiae deletion strains, locus YOR231W, strain MKK1, hits give low values 1 | S. cerevisiae deletion strains, locus YOR265W, strain rbl2, hits give low values 1.02 | S. cerevisiae deletion strains, locus YOR270C, strain vph1, hits give low values 1.08 | S. cerevisiae deletion strains, locus YOR290C, strain snf2, hits give low values 1.04 | S. cerevisiae deletion strains, locus YOR316C, strain cot1, hits give low values 0.988 | S. cerevisiae deletion strains, locus YPL051W, strain arl3, hits give low values 1.04 | S. cerevisiae deletion strains, locus YPL078C, strain atp4, hits give low values 1.04 | S. cerevisiae deletion strains, locus YPL106C, strain sse1, hits give low values 1.04 | S. cerevisiae deletion strains, locus YPL240C, strain hsp82, hits give low values 1.01 | S. cerevisiae deletion strains, locus YPL241C, strain CIN2, hits give low values 0.995 and 0.99 | S. cerevisiae deletion strains, locus YPL256C, strain CLN2, hits give low values 1.05 | S. cerevisiae deletion strains, locus YPR119W, strain clb2, hits give low values 0.988 | S. cerevisiae deletion strains, locus YPR141C, strain kar3, hits give low values 0.981 | S. cerevisiae deletion strains, locus YPR163C, strain tif3, hits give low values 0.988 | S. cerevisiae deletion strains, locus YPR167C, strain met16, hits give low values 0.983 | S. cerevisiae deletion strains, strain wtn01, hits give low values 0.984 | S. cerevisiae strains, strain wild type, hits give low values 0.992
